# Values joined by “and” are separate entries in the source; they are usually repeats but may differ in a detail not shown here. Equal values may be shown once. Where a name gives a salt, the structure may show the parent alone. About 620 (11%) of roughly 5,800 compounds showed activity. Many of the other results were omitted from the sample, so actives are more common in it than they were. A number with no mark means an inactive call.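 How the source made its calls: active = score above a cut-off or among the top three wells of a plate; in these data no inactive exceeds 0.85.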
# System: primary human hepatic stellate cells (donor 1)
# Experiment: scaled lipid accumulation score (0 = DMSO-like, 1 = nortriptyline-like); higher = stronger HSC inactivation (lipid re-accumulation), active = hit call of the paper
# Details: 48 h
# Description: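 Primary lipid accumulation screen in primary human hepatic stellate cell myofibroblasts (donor 1, passage 8) in 384-well plates. 100 nL of library compound was pin-transferred into 30 µL medium in duplicate, and cells were treated for 48 h. The 'Scaled' score combines distance from plate baseline, toxicity and reproducibility penalties, and is normalised to nortriptyline (positive) and DMSO (negative) controls on each plate. A hit is defined as scaled >0.85 or among the top 3 wells per plate.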
# [1] = library stock concentration: 10 mM
# [2] = library stock concentration: 1 mM
# [3] = library stock concentration: 3.33 mM
# [4] = library stock concentration: 80 uM
# [5] = library stock concentration: 400 uM
# [6] = library stock concentration: 2 mM
# [7] = library stock concentration: 8.6 mM
smiles,measurement,setting,value
CCCN(CCC)C1CCc2cccc(O)c2C1 (stereo not given),scaled lipid accumulation score,[1],≤ -0.07
CCCN(CCC)C1CCc2cccc(O)c2C1 (stereo not given) [8-Hydroxy-DPAT hydrobromide],scaled lipid accumulation score,[1],0.055
O=C(O)CCC(CP(=O)(O)O)C(=O)O (stereo not given) [PMPA (NAALADase inhibitor)],scaled lipid accumulation score,[1],≤ -0.006
CCCCC/C=C\C/C=C\C/C=C\C/C=C\CCCC(=O)NCCCC(=O)O [N-Arachidonoyl-.gamma.-Aminobutyric Acid],scaled lipid accumulation score,[2],0.032
CCN1C[C@]2(COC)CC[C@H](OC)[C@]34C5C[C@@H]6[C@@H](OC)C[C@@]7(OCO[C@@]7(C13)[C@@H](O)C24)C5[C@H]6OC (stereo not given in full) [Delcorine],scaled lipid accumulation score,,≤ 0
CN(C)C(=S)SSC(=S)N(C)C [Thiram] [listing 1 of 2 here],scaled lipid accumulation score,library stock concentration: 8.3 mM,0.965 (active)
CN(C)C(=S)SSC(=S)N(C)C [Thiram] [listing 2 of 2 here],scaled lipid accumulation score,[1],0.163
"Ic1ccccc1CNC1C2CCN(CC2)C1C(c1ccccc1)c1ccccc1 [L-703,606 oxalate salt hydrate]",scaled lipid accumulation score,[1],0.063
CN1CCC(c2ccc(F)cc2)C(COc2ccc3c(c2)OCO3)C1 (stereo not given),scaled lipid accumulation score,library stock concentration: 9.7 mM,0.664
CCCCCC(/C=C/C=O)OO (stereo not given) [4-hydroperoxy 2-Nonenal],scaled lipid accumulation score,[2],0.019
O=C1NC(=O)c2c1c1c3ccccc3n3c1c1c2c2ccccc2n1C1CCC3O1,scaled lipid accumulation score,[1],1.3 (active)
O=C1NC(=O)c2c1c1c3ccccc3n3c1c1c2c2ccccc2n1[C@H]1CC[C@@H]3O1,scaled lipid accumulation score,[3],0.338
"COC(=O)[C@]1(O)C[C@@H]2O[C@@]1(C)n1c3ccccc3c3c4c(c5c6ccccc6n2c5c31)C(=O)NC4 [K-252a, Nocardiopsis sp.]",scaled lipid accumulation score,[3],0.362
Cc1sc2c(c1C)C(c1ccc(Cl)cc1)=N[C@H](CC(=O)OC(C)(C)C)c1nnc(C)n1-2,scaled lipid accumulation score,[4],≤ 0
same,scaled lipid accumulation score,[5],≤ 0
same,scaled lipid accumulation score,[6],≤ 0
same,scaled lipid accumulation score,[1],≤ 0
CC[C@@]1(O)C[C@H](O[C@H]2C[C@H](N(C)C)[C@H](O)[C@H](C)O2)c2c(cc3c(c2O)C(=O)c2c(O)ccc(O)c2C3=O)[C@H]1C(=O)OC [Pyrromycin],scaled lipid accumulation score,[1],≤ 0
C[C@@H]1O[C@@H](O[C@H]2C[C@@H](O)[C@]3(CO)[C@H]4[C@H](O)C[C@]5(C)[C@@H](C6=CC(=O)OC6)CC[C@]5(O)[C@@H]4CC[C@]3(O)C2)[C@H](O)[C@H](O)[C@H]1O [Ouabain] [listing 1 of 2 here],scaled lipid accumulation score,[7],0.734
C[C@@H]1O[C@@H](O[C@H]2C[C@@H](O)[C@]3(CO)C4C(CC[C@]3(O)C2)[C@@]2(O)CC[C@H](C3=CC(=O)OC3)[C@@]2(C)C[C@H]4O)[C@H](O)[C@H](O)[C@H]1O (stereo not given in full) [Ouabain],scaled lipid accumulation score,[1],0.993 (active)
C[C@@H]1O[C@@H](O[C@@H]2C=C3CC[C@@H]4[C@H](CC[C@]5(C)[C@@H](c6ccc(=O)oc6)CC[C@]45O)[C@@]3(C)CC2)[C@H](O)[C@H](O)[C@H]1O [Proscillaridin A],scaled lipid accumulation score,,0.768
C[C@@H]1CC[C@@]2(OC1)O[C@H]1C[C@H]3[C@@H]4CC=C5C[C@@H](O[C@@H]6O[C@H](CO)[C@@H](O[C@@H]7O[C@@H](C)[C@H](O)[C@@H](O)[C@H]7O)[C@H](O)[C@H]6O[C@@H]6O[C@@H](C)[C@H](O)[C@@H](O)[C@H]6O)CC[C@]5(C)[C@H]4CC[C@]3(C)[C@H]1[C@@H]2C [Dioscin],scaled lipid accumulation score,[3],0.577
same,scaled lipid accumulation score,[1],0.255
C[C@@H]1O[C@@H](O[C@@H]2C[C@@H](O)[C@]3(CO)[C@H]4[C@H](O)C[C@]5(C)[C@@H](C6=CC(=O)OC6)CC[C@]5(O)[C@@H]4CC[C@]3(O)C2)[C@H](O)[C@H](O)[C@H]1O [Ouabain],scaled lipid accumulation score,[1],1 (active)
C[C@@H]1O[C@@H](O[C@H]2C[C@@H](O)[C@]3(CO)[C@H]4[C@H](O)C[C@]5(C)[C@@H](C6=CC(=O)OC6)CC[C@]5(O)[C@@H]4CC[C@]3(O)C2)[C@H](O)[C@H](O)[C@H]1O [Ouabain] [listing 2 of 2 here],scaled lipid accumulation score,[1],1.13 (active)
C[C@@H]1O[C@@H](O[C@H]2C[C@@H](O)[C@]3(CO)[C@@H]4C(CC[C@]3(O)C2)[C@@]2(O)CC[C@H](C3COC(=O)C3)[C@@]2(C)C[C@H]4O)[C@H](O)[C@H](O)[C@H]1O (stereo not given in full) [Dihydroouabain],scaled lipid accumulation score,[1],0.964 (active)
Cc1c2ccncc2c(C)c2c1[nH]c1ccccc12 [Ellipticine],scaled lipid accumulation score,,0.623
same,scaled lipid accumulation score,[1],≤ -0.07
CCC(N)C(O)c1ccc(O)c(O)c1 (stereo not given) [Ethylnorepinephrine hydrochloride],scaled lipid accumulation score,[7],≤ 0
same,scaled lipid accumulation score,[1],≤ -0.027
NCC(O)c1cc(O)c(O)cc1F (stereo not given) [6-Fluoronorepinephrine hydrochloride],scaled lipid accumulation score,[1],≤ 0
CCCCC/C=C\C/C=C\C/C=C\C/C=C\CCCC(=O)Nc1ccc(O)cc1C,scaled lipid accumulation score,[2],0.064
CCCCCCCC/C=C\CCCCCCCC(=O)N[C@H](C)CO,scaled lipid accumulation score,[2],0.021
COc1cc(C(O)CN)ccc1O (stereo not given),scaled lipid accumulation score,[1],≤ -0.055
C=C(C)[C@@H]1CCC(C)=C[C@H]1c1c(O)cc(O)cc1CCCCC,scaled lipid accumulation score,[2],≤ 0
CCCCC/C=C\C/C=C\C/C=C\C/C=C\CCCC(=O)N[C@@H](C)C(=O)O [N-Arachidonoyl-L-Alanine],scaled lipid accumulation score,[2],0.035
CCn1cnc2c(Nc3cccc(Cl)c3)nc(N[C@@H]3CCCC[C@@H]3N)nc21,scaled lipid accumulation score,[4],≤ -0.016
same,scaled lipid accumulation score,[5],≤ -0.016
same,scaled lipid accumulation score,[6],0.503
same,scaled lipid accumulation score,[1],0.364 and 0.356
CN1CCC[C@@H]1Cc1c[nH]c2ccc(Nc3ncccc3[N+](=O)[O-])cc12,scaled lipid accumulation score,[1],≤ 0
CC[C@]1(O)CC[C@H]2[C@@H]3CCC4=CCCC[C@@H]4[C@H]3CC[C@@]21C [Ethylestrenol],scaled lipid accumulation score,[1],≤ 0
CCN1C[C@]2(C)CC[C@H](O)[C@]34C1[C@@H](C[C@H]23)[C@@]1(O)C[C@H](OC)[C@H]2C[C@@H]4[C@@H]1[C@H]2O [Karakoline],scaled lipid accumulation score,,≤ 0
C=C(C)[C@H]1CN[C@H](C(=O)O)[C@H]1CC(=O)O [Kainic acid],scaled lipid accumulation score,[1],≤ -0.055 and 0.031 and ≤ -0.009
C=C(C)[C@H]1CN[C@H](C(=O)O)[C@H]1CC(=O)O [(-)-(.alpha.)-Kainic Acid (hydrate)],scaled lipid accumulation score,[2],≤ 0

# — the supplement of paper PMC9135407
